Each structure is given as a SMILES string. The full ranking holds about 110,000 compounds; the median of “z-score” is about -0.1, and the highest 2% start at about 2. The sample holds the highest values, similar compounds and a random draw of the others, so the mix is not that of the screen. Calls of active or inactive are those of the source.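 Rule for the calls: active = z-score in the third read window above 3 or below -3; inactive = the rest.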

The results in this text go back to PubChem BioAssay AID488969 (Vanderbilt High Throughput Screening Facility, 2010).

In this experiment the target is Metabotropic glutamate receptor 8 (Rattus norvegicus) (UniProt P70579). The experiment is described as follows: rat mGluR8 modulators via GIRK flux, primary screen, cell-based, thallium flux, HTS (AID 488969). Conditions: HEK293 rat mGluR8, GIRK (G protein-gated inwardly rectifying potassium channel) thallium flux, FluoZin2; at 10 µM; stronger effect = higher value; submaximal glutamate (EC20) added with thallium.
Sequence of Metabotropic glutamate receptor 8 (Rattus norvegicus) (P70579 whole entry, looked up): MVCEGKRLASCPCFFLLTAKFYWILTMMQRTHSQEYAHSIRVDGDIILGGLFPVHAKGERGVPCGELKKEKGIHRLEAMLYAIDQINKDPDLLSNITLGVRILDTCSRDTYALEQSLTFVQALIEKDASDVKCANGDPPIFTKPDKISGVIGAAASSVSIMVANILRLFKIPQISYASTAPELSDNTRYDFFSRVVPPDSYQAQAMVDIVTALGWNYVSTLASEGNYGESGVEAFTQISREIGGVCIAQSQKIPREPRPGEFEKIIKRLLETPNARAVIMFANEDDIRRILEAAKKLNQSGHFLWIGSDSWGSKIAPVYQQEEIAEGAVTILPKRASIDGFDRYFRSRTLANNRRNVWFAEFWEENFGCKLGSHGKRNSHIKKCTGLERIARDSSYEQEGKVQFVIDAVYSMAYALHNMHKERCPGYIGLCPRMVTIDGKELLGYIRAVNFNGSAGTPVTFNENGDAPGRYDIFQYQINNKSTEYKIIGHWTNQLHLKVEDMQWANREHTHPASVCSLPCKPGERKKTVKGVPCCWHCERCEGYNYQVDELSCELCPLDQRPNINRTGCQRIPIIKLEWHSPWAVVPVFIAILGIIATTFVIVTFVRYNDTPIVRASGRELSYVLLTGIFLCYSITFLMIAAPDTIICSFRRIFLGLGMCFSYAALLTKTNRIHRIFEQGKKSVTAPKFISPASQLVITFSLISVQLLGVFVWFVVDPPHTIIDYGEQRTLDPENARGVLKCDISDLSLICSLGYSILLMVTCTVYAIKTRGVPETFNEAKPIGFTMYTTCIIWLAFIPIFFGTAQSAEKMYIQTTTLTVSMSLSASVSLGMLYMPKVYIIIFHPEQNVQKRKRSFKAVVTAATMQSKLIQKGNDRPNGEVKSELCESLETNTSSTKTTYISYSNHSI
In the case of `CC(C)CNC(=S)NNC(=O)c1ccco1`, the z-score is -0.0344.
For `CCOC(=O)c1c(-c2cccs2)csc1NC(=O)CNCCN1CCOCC1` the value was -0.205; for `O=C(N/N=C/c1cccs1)C1COc2ccccc2O1` (stereo not drawn), 0.238; for `CCCCOC(=O)Nc1ccc(C(N)=O)cc1`, 0.507.
For `CN(C)CCN1C(=O)c2oc3ccccc3c(=O)c2C1c1cccc(Br)c1` (stereo not drawn) the value was 0.553; for `CC(=O)c1ccc(OC(=O)C2CC(=O)N(c3cccc(C)c3)C2)cc1` (stereo not drawn), -1.58; for `Cc1ccc(S(=O)(=O)NCCCN(C)C)cc1`, 2.95.
For `CCCC(=O)Nc1c2c(nn1-c1ccc(OC)cc1)CS(=O)C2` (stereo not drawn) the value was -1.01.
As to `C=CCn1c(SCc2c(C)noc2C)nc2sc3c(c2c1=O)CCCC3`, the z-score is -0.0819.
For `COc1ccc(CNC(=O)COC(=O)c2cc(-c3ccc(Cl)s3)nc3ccccc23)cc1` the value was -0.432; for `CC(C)CC(C(=O)O)N(Cc1ccccc1)Cc1ccccc1` (stereo not drawn), -0.132; for `OCCNCCCOc1ccc(Cl)cc1Br`, 0.496.
As to `CC(=O)NC(CC(=O)NC1CCCCCC1)c1ccccc1` (stereo not drawn), the z-score came to 0.55.
For `Clc1ccc2c(N3CCCC3)ccnc2c1` the value was 2.36; for `CCOC(=O)CN1NC2(CCC(C)CC2)NC1=S` (stereo not drawn), -0.408; for `Cc1nc(NNC(=O)c2ccc(Cl)cc2Cl)cc(-c2ccccc2)n1`, 0.141.
As for `COc1ccc(CC(=O)NCc2ccco2)cc1OC`, the figure is -0.0499; as for `COc1ccc(-c2nc(N)nc(C)c2Oc2ccccc2Br)c(O)c1`, -0.381; as for `CCc1ccc(NC(=O)c2cc(C)on2)cc1`, -0.546.
For `Cc1nn(C)c(C)c1CN(C)C(=O)c1nn2c(c1Br)NC(c1cccs1)CC2C(F)(F)F` (stereo not drawn) the value was 2.24; for `C=CCNC(=O)NC(=O)COC(=O)CCCSc1nc2ccccc2[nH]1`, -0.828; for `NNc1nc2ccc(F)cc2s1`, -0.467.
For the compound `COC(=O)COc1ccc(S(=O)(=O)Nc2ccc3c(c2)OCO3)cc1`, the z-score was -0.955.
`S=C1NCCc2ccccc2C1c1ccccc1` (stereo not drawn) displayed a z-score of -0.276.
For `Cc1c([N+](=O)[O-])c([N+](=O)[O-])nn1CC(=O)N1CCCCC1` the value was -0.199; for `CC/C(=N\NC(=O)c1ccccc1Cl)c1ccc(Br)s1`, 0.216; for `COc1cc(NC(=O)c2ccco2)c(OC)cc1NC(=O)CSc1nnc(-c2cccs2)n1C`, -1.07.
Turning to `OCCCc1nc2n(n1)C(c1ccccc1)C=C(c1ccccc1)N2` (stereo not drawn), the z-score was -0.449.
As for `CC1CCCC(NC(=O)Cn2cc3c(n2)CCCCC3)C1C` (stereo not drawn), the figure is 0.237; as for `Cc1cccc(OCCn2c(=O)sc3ccccc32)c1`, -0.343; as for `COc1ccc(-c2nnc(SC(C)C(=O)Nc3ccc4c(c3)OCCO4)o2)cc1` (stereo not drawn), 1.65.
As for `COc1ccccc1C(=O)NCC(=O)N/N=C/c1cc(Br)ccc1OC(=O)/C=C\c1ccco1`, the figure is -0.122.
For `CC(=O)Nc1ccc(S(=O)(=O)NNC(=O)c2cc3c4ccccc4n(C)c3s2)cc1` the value was -0.78; for `O=C(c1cncc(Br)c1)N1CCCc2ccccc21`, 0.0197.
`CCCCN(CCCC)S(=O)(=O)c1ccc(C(=O)Nc2nnc(COC)o2)cc1` had a z-score of 1.03.
`O=C(NCc1cccs1)Nc1cccc(Cl)c1` came in with a z-score of 0.43.
As for `NC(=S)NNC(=O)Nc1ccc(Cl)c(Cl)c1`, the z-score was 0.243.
`COc1cccc(-c2nc(Oc3cc(C)cc(C)c3)c3ccccc3n2)c1O` registered a z-score of 0.123.
For `Cc1ccc(C(=O)N/N=C(/CC(=O)c2cccs2)C(F)(F)F)cc1` the value was 7.05 (active); for `COc1ccc2nc3oc(C(=O)Nc4ccc(OC)c(OC)c4)cc3cc2c1`, 4.91 (active).
As for `COCCOC(=O)C(C#N)c1nc2ccccc2nc1N1CCCC1` (stereo not drawn), the figure is -0.268.
For `CC(C)(CO)Nc1nc(N2CCCC2)nc(N2CCCC2)n1` the value was 2.09; for `COc1ccc(C(=O)NN(c2ccccc2)c2ccccc2)cc1`, -0.0602.
With `Cc1ccc(C(=O)Oc2coc(CSc3nnc(NC(=O)C4CC4)s3)cc2=O)cc1C`, the z-score is 0.84.
As for `COc1ccc(N(CC(=O)Nc2nc3ccc(C)cc3s2)S(=O)(=O)c2c(C)nn(C)c2C)cc1`, the figure is 2.44.
Regarding `CCCCCCCC1CC(CSC(=N)N)OC1=O` (stereo not drawn), the z-score is 5.96 (active).
For `COc1cccc(/C=N/n2c(=S)n(C)c3cc(C)c(C)cc32)c1OC` the value was 0.276; for `Cc1ccc(-c2nnc3n2CCCCC3)cc1`, 0.0634; for `CCCCOc1ccc(C(C)NC(=O)CCS(=O)(=O)Cc2ccccc2Cl)cc1` (stereo not drawn), 0.131.
As for `CCOc1ccc(-n2nnnc2-c2nc3ccccc3s2)cc1`, the figure is -0.319; as for `O=C(C1CCCN1S(=O)(=O)c1cccc2cccnc12)N1CCc2ccccc21` (stereo not drawn), 2.97; as for `Cn1c(SCC(=O)N2c3ccccc3CCc3ccccc32)nnc1-c1ccc(O)cc1`, 5.88 (active).
For `CCCCC1S/C(=N/N=C/c2ccc(OC)cc2)N(Cc2ccc(OC)cc2)C1=O` (stereo not drawn) the value was -0.524; for `CCOC(=O)c1oc2ccc(OC)cc2c1NC(=O)CN1CCN(C)CC1`, 0.148; for `CN(C)S(=O)(=O)c1cccc(C(=O)NC2CCCc3ccccc32)c1` (stereo not drawn), -0.104.
In the case of `Cc1c(N2C(=O)CS/C2=N\N=C\c2ccc(Br)cc2)c(=O)n(-c2ccccc2)n1C`, the z-score was -0.286.
For `CC(NC(=O)c1ccc(F)cc1)c1nc2ccccc2n1Cc1ccccc1F` (stereo not drawn) the value was -0.254.
For `Cc1sc2nc(C3CC3)nc(SCC(=O)N3c4ccccc4CC3C)c2c1C` (stereo not drawn) the value was -0.291.
As for `O=C1CC(C(=O)Nc2ccccc2)C2(CCCC2)O1` (stereo not drawn), the figure is -0.154.
Consider `COc1cc(NC(=O)C(=O)NNC(=O)C2CCCCC2)c(OC)cc1Cl`, for which the z-score is 3.98 (active).
As for `COC(=O)CCC(=O)Nc1ccc(C)cc1OC(=O)CCC(=O)OC`, the figure is 0.273; as for `CC(=O)/C(=N\Nc1cccc(Cl)c1)Sc1cccc2cccnc12`, 0.635.
As for `COC(=O)c1cc(OC)c(OC)cc1NC(=O)Nc1ccc(OC)cc1`, the figure is -0.0386.
For `Cc1cccc(C)c1OCCCN1CCCC1` the value was 0.0506; for `CC(CCc1ccccc1)NC(=O)C(=O)Nc1ccccc1` (stereo not drawn), -0.109; for `CCNC(=O)NC(=O)C(C)OC(=O)c1cccnc1SC` (stereo not drawn), -0.0754.
For the compound `CC(=O)C(Sc1ccc2nnc(-c3ccc(C)cc3)n2n1)C(C)=O`, the z-score was 1.78.
As for `CCCc1nc2oc3c(NCCN(C)C)ncnc3c2c2c1CCCC2`, the figure is 0.466; as for `CCN(CC)S(=O)(=O)c1cccc(S(=O)(=O)N2CCCCC2)c1`, -0.121; as for `S=C(Nc1cccc(Cl)c1Cl)Nn1cnnc1`, -0.236.
As for `Cc1cccc(NC(=S)NNC(=O)c2csc3c2CCC(C)C3)c1` (stereo not drawn), the figure is 9.39 (active).
As for `Cc1ccc(/C=C/C2=NN(Cc3ccc(Cl)c(Cl)c3)C(=O)CC2)cc1`, the figure is -0.176.
On to `Cc1ccc(S(=O)(=O)NCC(=O)N(CC(=O)NCc2ccco2)Cc2ccc3c(c2)OCO3)cc1`, for which the z-score was -0.622.
For `CC(Oc1ccccc1)C(=O)NC1CCN(Cc2ccccc2)CC1` (stereo not drawn) the value was -2.68; for `Cc1cccc(N=C2NC(=O)/C(=C/C=C/c3ccco3)S2)c1C`, 3 (active); for `CC(Oc1ccc(Cl)cc1Cl)C(=O)NN=C1CCN(C)CC1` (stereo not drawn), -0.0448.
As for `CCCCn1c(N)c(C(=S)NC(=O)CC(C)C)c(=O)n(C)c1=O`, the figure is 3.59 (active); as for `COc1cc(NC(=O)c2ccc(COCC(F)(F)F)cc2)cc(OC)c1OC`, -0.608; as for `NC(=O)N1CCN(C(=O)c2ccco2)CC1`, 0.536.
As for `CCOc1ccc(C(C)=O)cc1N1C(=O)C2C3C=CC(C3)C2C1=O` (stereo not drawn), the z-score was -0.533.
For `O=C(NNC(=O)c1cccnc1SCc1cccc([N+](=O)[O-])c1)c1ccc(F)cc1` the value was 0.33; for `COc1ccc(NC(=O)COC(=O)CC2CC3CCC2C3)c([N+](=O)[O-])c1` (stereo not drawn), -0.182; for `O=C(NC(=S)N1CCc2ccccc21)c1ccccc1Br`, 11.2 (active).
Take `CCOC(=O)c1c(NC(=S)Nc2ccc(C)cc2)sc2c1CCC2`: the z-score is -0.0357.
As for `O=C(NCc1ccc2c(c1)OCO2)C1CCN(Cc2cnn(-c3ccccc3)c2-n2cccc2)CC1`, the z-score was 3.14 (active).
As for `Cc1ccc(N=C(NO)c2nonc2N)cc1`, the figure is -1.5; as for `O=C(NCCCn1ccnc1)C(Cc1ccc([N+](=O)[O-])cc1)N1C(=O)c2ccccc2C1=O` (stereo not drawn), 2.67; as for `O=C(CSc1nnc(-c2ccccn2)n1Cc1ccco1)c1ccccc1`, 1.88.
For `Cc1cccc(CSc2ncnc3c2cnn3Cc2ccccc2)c1` the value was -0.46; for `Cc1cc(C)nc(NS(=O)(=O)c2ccc(NC(=O)c3ccc(S(=O)(=O)N4CC(C)OC(C)C4)cc3)cc2)n1` (stereo not drawn), -0.605; for `Cc1cc(NC(=O)C(=O)NCCN2CCN(C(=O)c3cccs3)CC2)ccc1Br`, -0.64.
For `COc1cc(/C=N/NC(=O)c2cc3ccccc3cc2O)ccc1OCCN1CCCCC1` the value was -0.0725.
Regarding `Cc1ccc(Cl)cc1NC(=O)Cn1cccc1`, the z-score is -0.44.
Compound `O=C(COc1ccccc1F)N1c2ccccc2CCc2ccccc21` had a z-score of -0.375.
As for `COc1ccc(N(CC(O)CN2C(=O)NC(C)(C)C2=O)S(=O)(=O)c2ccccc2)cc1` (stereo not drawn), the figure is -0.294; as for `CC(C)c1nc(=S)n(-c2ccccc2)[nH]1`, 4.41 (active).
As to `O=C(COC(=O)C1CCN(S(=O)(=O)c2ccc3c(c2)OCCO3)CC1)Nc1cc(C(F)(F)F)ccc1Cl`, the z-score was -0.303.
As for `COc1cc(NC(=O)c2ccc3c(c2)OCO3)c2ncccc2c1`, the figure is -0.168; as for `Cc1ccc(NC(=O)Cc2ccccc2Cl)cc1S(=O)(=O)N(C)C`, 12.9 (active); as for `COc1ccc(NC(=O)Nc2cc(C)ccc2F)cc1`, 0.0419.
For `CC(CN1CCCCC1)OC(=O)c1ccc(Cl)cc1Cl` (stereo not drawn) the value was 2.27; for `Cc1cc(C)cc(NS(=O)(=O)c2ccc(NC(=S)Nc3ccccc3)cc2)c1`, 9.02e-05.
As for `CC(OC(=O)CN1C(=O)C2CCCCC2C1=O)C(=O)Nc1ncc(Cl)cc1Cl` (stereo not drawn), the figure is 0.031; as for `CCCOc1ccc(C(=O)Nc2cc(-c3nn4c(C)nnc4s3)ccc2C)cc1`, -0.185; as for `O=C(O)CCCCNS(=O)(=O)c1ccc(Cl)c(C(F)(F)F)c1`, -0.602.
`Cn1cccc1Cc1nnc(SCC(=O)N2CCCCCC2)n1-c1ccc(F)cc1` had a z-score of 2.24.
For `CCOc1cc(/C=N/NC(=O)CNc2ccc(C)cc2)ccc1OC(=O)c1ccccc1`, the z-score was 0.0308.
For `C=CCn1c(=N)n(CC(=O)c2ccc(Br)s2)c2ccccc21` the value was -1.22; for `Cc1ccc(-c2nnc(-c3ccccc3)o2)cc1`, -0.254.
Turning to `O=CN1CC(=O)N(c2ccccc2)c2c([nH]c3ccccc23)C1`, the z-score was 0.383.
As for `CC(C)c1ccc2c(c1)C1(NN=C(c3ccccc3)S1)C(=O)N2` (stereo not drawn), the figure is 0.979; as for `CN(Cc1ccccc1)c1nc2c(c(=O)[nH]c(=O)n2C)n1CCSc1ncccn1`, 0.672; as for `Cc1ccc(C)c(NC(=O)/C(C#N)=C/c2ccc(Sc3nncn3C)c([N+](=O)[O-])c2)c1`, -0.0512.
